A short description of assay [1]: Quantitative High-Throughput drug screen in 47 multiple myeloma cell lines against the NCATS MIPE library collection: EJM_DSMZ cell viability assay (AID 1918926; also: nearly all actives have a fitted effect of over 30% in size). A digest of the protocol: (§1)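 Primary qHTS used for cherry-picking: cells at 500/well, library compounds for 48 h (37C, 5% CO2), luminescent ATP assay.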
Assay [2] is described as follows: Quantitative High-Throughput drug screen in 47 multiple myeloma cell lines against the NCATS MIPE library collection: AMO1_DSMZ cell viability assay (AID 1918927; also: nearly all actives have a fitted effect of over 30% in size). A digest of the protocol: as §1
Assay [3] in a line: Quantitative High-Throughput drug screen in 47 multiple myeloma cell lines against the NCATS MIPE library collection: ARD_JJKsccE7 cell viability assay (AID 1918929). An outline of the steps: as §1
Assay [4] is described as follows: Quantitative High-Throughput drug screen in 47 multiple myeloma cell lines against the NCATS MIPE library collection: Karpas620_DSMZ cell viability assay (AID 1918959). Also: nearly all actives have a fitted effect of over 30% in size. An outline of the steps: (§2)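 Inhibition of cell viability is measured here. Each line was plated at 500 cells per well, treated with MIPE 4.0 drugs, kept 48 hours at 37C, then assayed for ATP content by CellTiter-Glo luminescence.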

A short description of assay [5]: Quantitative High-Throughput drug screen in 47 multiple myeloma cell lines against the NCATS MIPE library collection: KMM1_JCRB cell viability assay (AID 1918960). Also: nearly all actives have a fitted effect of over 30% in size. A digest of the protocol: (§3)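 Myeloma cells, 500 per well, were exposed to MIPE 4.0 drugs by pin transfer for 48 h at 37 °C, 5% CO2. Viability was read as ATP luminescence with CellTiter-Glo, normalised to DMSO-only (100%) and medium-only (0%) wells.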

A short description of assay [6]: Quantitative High-Throughput drug screen in 47 multiple myeloma cell lines against the NCATS MIPE library collection: JIM3_ECACC cell viability assay (AID 1918963; also: nearly all actives have a fitted effect of over 35% in size). A digest of the protocol:
as §2

Assay [7] is described as follows: Quantitative High-Throughput drug screen in 47 multiple myeloma cell lines against the NCATS MIPE library collection: H1112_PLB cell viability assay (AID 1918967; also: nearly all actives have a fitted effect of over 30% in size). A digest of the protocol:
as §1

Assay [8] can be described thus: Quantitative High-Throughput drug screen in 47 multiple myeloma cell lines against the NCATS MIPE library collection: KMS12BM_JCRB cell viability assay (AID 1918971). Also: nearly all actives have a fitted effect of over 35% in size. A digest of the protocol:
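Steps: seed 500 cells per well; pin-transfer MIPE 4.0 library; incubate 48 h at 37C, 5% CO2, humidified; add CellTiter-Glo, 5 min room temperature; read luminescence.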

Assay [9] in a line: Quantitative High-Throughput drug screen in 47 multiple myeloma cell lines against the NCATS MIPE library collection: KMS12PE_JCRB cell viability assay (AID 1918972). Also: nearly all actives have a fitted effect of over 30% in size. A digest of the protocol: (§4)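 qHTS of the MIPE 4.0 collection: 500 myeloma cells/well, 48 h drug exposure at 37C in 5% CO2, then CellTiter-Glo for 5 min at room temperature before luminescence reading.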
The nature of assay [10]: Quantitative High-Throughput drug screen in 47 multiple myeloma cell lines against the NCATS MIPE library collection: KMS20_JCRB cell viability assay (AID 1918973). Also: nearly all actives have a fitted effect of over 45% in size. A digest of the protocol: as §1
Assay [11] can be described thus: Quantitative High-Throughput drug screen in 47 multiple myeloma cell lines against the NCATS MIPE library collection: ARP1_JJKsccF8 cell viability assay (AID 1918928; also: nearly all actives have a fitted effect of over 40% in size). A digest of the protocol: as §3
Assay [12] in a line: Quantitative High-Throughput drug screen in 47 multiple myeloma cell lines against the NCATS MIPE library collection: JIM1_ECACC cell viability assay (AID 1918964). A digest of the protocol: as §1
A short description of assay [13]: Quantitative High-Throughput drug screen in 47 multiple myeloma cell lines against the NCATS MIPE library collection: KMS27_JCRB cell viability assay (AID 1918970). Also: nearly all actives have a fitted effect of over 30% in size. A digest of the protocol:
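CellTiter-Glo luminescence after 48 h drug exposure at 37 °C; 500 cells/well, 1536-well format, pin-tool compound addition; DMSO = 100%, media-only = 0% viability.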

Assay [14] can be described thus: Quantitative High-Throughput drug screen in 47 multiple myeloma cell lines against the NCATS MIPE library collection: Karpas417_ECACC cell viability assay (AID 1918961). The following applies: Karpas417 myeloma viability, CellTiter-Glo ATP luminescence, 48 h; viability (% of DMSO): at 45.8 µM (top of the series). An outline of the steps: as §4
A general note: In ATP-based viability assays light output follows the ATP content of the culture.

Assay [15] in a line: Quantitative High-Throughput drug screen in 47 multiple myeloma cell lines against the NCATS MIPE library collection: Karpas25_ECACC cell viability assay (AID 1918968; also: nearly all actives have a fitted effect of over 35% in size). A digest of the protocol: as §1
Assay [16] can be described thus: Quantitative High-Throughput drug screen in 47 multiple myeloma cell lines against the NCATS MIPE library collection: JJN3_DSMZ cell viability assay (AID 1918966; also: nearly all actives have a fitted effect of over 50% in size). A digest of the protocol: as §1
Assay [17] is described as follows: Quantitative High-Throughput drug screen in 47 multiple myeloma cell lines against the NCATS MIPE library collection: INA6_PLB cell viability assay (AID 1918965; also: nearly all actives have a fitted effect of over 55% in size). An outline of the steps:
as §4

The nature of assay [18]: Quantitative High-Throughput drug screen in 47 multiple myeloma cell lines against the NCATS MIPE library collection: KHM11_PLB cell viability assay (AID 1918962). Also: nearly all actives have a fitted effect of over 35% in size. An outline of the steps: as §2
Assay [19] can be described thus: Quantitative High-Throughput drug screen in 47 multiple myeloma cell lines against the NCATS MIPE library collection: Delta47_JCRB cell viability assay (AID 1918925; also: nearly all actives have a fitted effect of over 45% in size). A digest of the protocol: as §1
The nature of assay [20]: Quantitative High-Throughput drug screen in 47 multiple myeloma cell lines against the NCATS MIPE library collection: KMS21BM_JCRB cell viability assay (AID 1918974). Particulars: ATP luminescence, 48 h; viability: at 45.8 µM (top of the series) unless noted. A digest of the protocol: as §1

The structures appear in SMILES notation. Records with an inconclusive call do not appear. Calls of active or inactive are those of the source. Calls follow the shape of the dose curve; as a rule, active = well fitted curve in the direction sought with a large enough effect; inconclusive = small, poorly fitted or top-dose-only effect, or another doubt; inactive = no such curve, though single readings can be large; an effect the other way counts as inactive or inconclusive.
Potency is read from the fitted curve at half-maximal effect.

As to `CCCCCN(CCC12CC3CC(CC(C3)C1)C2)C(=O)NCCCc1ccncc1`, the Potency in [1] is 23.5 µM (active); in [2], 14.8 µM (active); in assay [3], 11.8 µM (active); in assay [4], 2.96 µM (active); in [6] it was 20.9 µM (active); in [7], 18.7 µM (active). The Potency in [8] is 26.4 µM (active); in assay [9] it was 4.69 µM (active); in [10], 18.7 µM (active). Moreover, the Potency result in assay [5] is “inactive”.
Turning to `CN1c2cc(O)c(N=NC(N)=O)cc2CC1S(=O)(=O)O` (centres undefined), the Potency result in assay [1], in assay [11], in assay [5], in assay [6], in assay [12] and in assay [13] was “inactive” throughout. The Potency result in [8] and in assay [10] was “inactive” each time. Besides, the Potency in assay [3] is 0.0012 µM (active).
Turning to `O=c1c2ccccc2nc2n1CCc1c-2[nH]c2ccccc12`, the Potency entry in assay [3], in assay [14], in [12], in [15], in assay [8] and in assay [9] was “inactive” in each case. Moreover, the Potency in assay [4] is 18.7 µM (active).
For `CS(=O)(=O)c1ccc(-c2cnc(N)c(C(=O)Nc3ccccc3)n2)cc1`, the Potency entry in assay [3], in [4], in [16] and in assay [10] was “inactive” in each case. In assay [7], the Potency was 4.18 µM (active).
Regarding `C[C@]12CC[C@H](O)CC1=CCC1C2CC[C@]2(C)C(n3cnc4ccccc43)=CCC12` (some centres undefined), the Potency entry in assay [2], in [3], in [4], in assay [5], in [6] and in assay [7] was “inactive” each time. Further, the Potency entry in assay [15], in [13] and in assay [10] was “inactive” in each case. Besides, the viability (% of DMSO) in assay [14] is 109% (active). Further, the Potency in assay [8] was 18.7 µM (active).
Consider `C=C1C(=CC=C2CCCC3(C)[C@@H]([C@H](C)C=CC=CC(O)(CC)CC)CC[C@@H]23)C[C@@H](O)C[C@@H]1O` (some centres undefined), for which the Potency in assay [1] was 18.7 µM (active); in [2], 14.8 µM (active); in [11], 20.9 µM (active); in [3], 16.6 µM (active); in assay [4], 20.9 µM (active); in assay [5], 20.9 µM (active). Further, the Potency in assay [12] was 16.6 µM (active); in assay [16] it was 18.7 µM (active); in assay [7], 23.5 µM (active); in assay [13], 29.6 µM (active); in [8], 20.9 µM (active).
For the compound `Nc1ccc(S(=O)(=O)Nc2ncccn2)cc1`, the Potency entry in assay [1], in assay [2], in assay [4], in assay [6], in assay [17] and in assay [13] was “inactive” in each case. For the same compound, the Potency result in assay [8] and in assay [9] was “inactive” in each case.
Regarding `Clc1cccc(-n2nnnc2NCc2ccccc2Oc2ccccn2)c1Cl`, the Potency entry in assay [1], in assay [18], in assay [6], in assay [17] and in assay [7] was “inactive” throughout.
Consider `Cc1nc2ccc(CN(C)c3ccc(C(=O)N[C@@H](CCC(=O)O)C(=O)O)s3)cc2c(=O)[nH]1`, for which the Potency result in assay [1], in assay [4], in [14], in [7] and in assay [15] was “inactive” in each case. Besides, the Potency was 0.0662 µM (active) in [2], 0.0209 µM (active) in assay [11], 0.0935 µM (active) in [6] and 0.264 µM (active) in assay [13].
For the compound `Nc1cccc(-c2cc3c(Oc4cccc(O)c4)ncnc3[nH]2)c1`, the Potency in assay [1] is 16.6 µM (active); in [11], 20.9 µM (active); in assay [18], 16.6 µM (active); in assay [6], 16.6 µM (active); in assay [17], 8.33 µM (active); in assay [15], 18.7 µM (active). The Potency in assay [8] was 20.9 µM (active); in assay [10], 18.7 µM (active). In addition, the Potency result in assay [3], in assay [4] and in [9] was “inactive” each time.
With `C=CC(=O)Nc1cccc(Oc2nc(Nc3ccc(N4CCN(C)CC4)cc3OC)ncc2Cl)c1`, the Potency in assay [19] is 0.0296 µM (active); in assay [6] it was 0.118 µM (active); in assay [17], 0.469 µM (active); in assay [16], 20.9 µM (active); in [13], 37.2 µM (active). The Potency result in assay [14] was “inactive”.
In the case of `Nc1nc(-c2nn(Cc3ccccc3F)c3ncccc23)nc(N)c1N1CCOCC1`, the Potency result in assay [1], in [11], in [12], in assay [16], in [7] and in [8] was “inactive” each time. Besides, the Potency in [2] was 20.9 µM (active). Besides, the viability (% of DMSO) in assay [14] was 86.8% (active).
For the compound `CN(C1CCc2c(c3ccccc3n2CC(=O)O)C1)S(=O)(=O)c1ccc(F)cc1` (centres undefined), the Potency is 11.8 µM (active) in assay [1]; 2.64 µM (active) in assay [2]; 2.96 µM (active) in [4]; 2.35 µM (active) in assay [5]; 0.743 µM (active) in assay [14]; 2.09 µM (active) in [15]. Further, the Potency is 1.18 µM (active) in [13], 5.26 µM (active) in assay [9] and 0.418 µM (active) in [20]. For the same compound, the Potency result in assay [6], in assay [17] and in assay [7] was “inactive” in each case.
Take `O=C(C=Cc1cccnc1)NCCCCC1CCN(C(=O)c2ccccc2)CC1`: the Potency entry in assay [1] is “inactive”. Besides, the Potency in assay [5] was 0.0148 µM (active); in assay [14], 13.2 µM (active); in [6], 0.001 µM (active); in assay [17], 0.001 µM (active); in assay [16] it was 0.0209 µM (active); in assay [7], 0.0132 µM (active). Also, the Potency in assay [15] is 0.0059 µM (active); in assay [13], 0.0132 µM (active); in [8], 0.0209 µM (active); in [9], 0.0148 µM (active); in [20], 0.0166 µM (active).
Turning to `O=C(Nc1nc2cccc(-c3ccc(CN4CCS(=O)(=O)CC4)cc3)n2n1)C1CC1`, the Potency in assay [1] is 18.7 µM (active); in assay [2] it was 5.9 µM (active); in assay [11], 20.9 µM (active); in assay [5], 8.33 µM (active); in [14] it was 1.66 µM (active); in assay [18] it was 13.2 µM (active). The Potency was 18.7 µM (active) in assay [6]; 5.9 µM (active) in assay [12]; 3.32 µM (active) in assay [17]; 7.43 µM (active) in [16]; 23.5 µM (active) in assay [7]; 16.6 µM (active) in [15]. The Potency in [8] was 7.43 µM (active); in assay [10], 18.7 µM (active).
`Clc1cccc(-c2nnnn2Cc2cccnc2)c1Cl`: the Potency entry in assay [1], in assay [11], in assay [3], in assay [4], in assay [5] and in assay [18] was “inactive” throughout. Moreover, the Potency entry in assay [6], in [12], in assay [17], in assay [9] and in [10] was “inactive” throughout. In assay [15], the Potency is 16.6 µM (active).
With `CCN1CCN(Cc2ccc(-c3cc4c(N[C@H](C)c5ccccc5)ncnc4[nH]3)cc2)CC1`, the Potency was 0.0469 µM (active) in [3]; 0.0332 µM (active) in assay [4]; 0.0743 µM (active) in assay [5]; 8.33 µM (active) in assay [14]; 5.9 µM (active) in [18]; 0.469 µM (active) in assay [6]. The Potency in assay [15] is 2.09 µM (active); in assay [13] it was 0.0166 µM (active); in assay [9], 0.0469 µM (active).

For the origin of these results see PubChem BioAssay (NCATS).
